According to ChEMBL document CHEMBL3988442, “University of Dundee, Small-Polar-MMV Screening Library” (2021):
The campaign covered roughly 67,000 compounds. About 300 (0.45%) showed an effect of 50% or more. The list comes from a sample in which strong results are over-represented; it also holds similar structures and randomly drawn compounds.

Target: Polyketide synthase Pks13 (Mycobacterium tuberculosis (strain ATCC 25618 / H37Rv)) (UniProt I6X8D2)
Test: Mycobacterium tuberculosis Polyketide synthase 13 Thioesterase (PKS13)
Format: functional
Design: scale not given: in the data most compounds retested in dose-response had high values
Settings: 30 µM

Polyketide synthase Pks13 (Mycobacterium tuberculosis (strain ATCC 25618 / H37Rv)), sequence (I6X8D2 whole entry): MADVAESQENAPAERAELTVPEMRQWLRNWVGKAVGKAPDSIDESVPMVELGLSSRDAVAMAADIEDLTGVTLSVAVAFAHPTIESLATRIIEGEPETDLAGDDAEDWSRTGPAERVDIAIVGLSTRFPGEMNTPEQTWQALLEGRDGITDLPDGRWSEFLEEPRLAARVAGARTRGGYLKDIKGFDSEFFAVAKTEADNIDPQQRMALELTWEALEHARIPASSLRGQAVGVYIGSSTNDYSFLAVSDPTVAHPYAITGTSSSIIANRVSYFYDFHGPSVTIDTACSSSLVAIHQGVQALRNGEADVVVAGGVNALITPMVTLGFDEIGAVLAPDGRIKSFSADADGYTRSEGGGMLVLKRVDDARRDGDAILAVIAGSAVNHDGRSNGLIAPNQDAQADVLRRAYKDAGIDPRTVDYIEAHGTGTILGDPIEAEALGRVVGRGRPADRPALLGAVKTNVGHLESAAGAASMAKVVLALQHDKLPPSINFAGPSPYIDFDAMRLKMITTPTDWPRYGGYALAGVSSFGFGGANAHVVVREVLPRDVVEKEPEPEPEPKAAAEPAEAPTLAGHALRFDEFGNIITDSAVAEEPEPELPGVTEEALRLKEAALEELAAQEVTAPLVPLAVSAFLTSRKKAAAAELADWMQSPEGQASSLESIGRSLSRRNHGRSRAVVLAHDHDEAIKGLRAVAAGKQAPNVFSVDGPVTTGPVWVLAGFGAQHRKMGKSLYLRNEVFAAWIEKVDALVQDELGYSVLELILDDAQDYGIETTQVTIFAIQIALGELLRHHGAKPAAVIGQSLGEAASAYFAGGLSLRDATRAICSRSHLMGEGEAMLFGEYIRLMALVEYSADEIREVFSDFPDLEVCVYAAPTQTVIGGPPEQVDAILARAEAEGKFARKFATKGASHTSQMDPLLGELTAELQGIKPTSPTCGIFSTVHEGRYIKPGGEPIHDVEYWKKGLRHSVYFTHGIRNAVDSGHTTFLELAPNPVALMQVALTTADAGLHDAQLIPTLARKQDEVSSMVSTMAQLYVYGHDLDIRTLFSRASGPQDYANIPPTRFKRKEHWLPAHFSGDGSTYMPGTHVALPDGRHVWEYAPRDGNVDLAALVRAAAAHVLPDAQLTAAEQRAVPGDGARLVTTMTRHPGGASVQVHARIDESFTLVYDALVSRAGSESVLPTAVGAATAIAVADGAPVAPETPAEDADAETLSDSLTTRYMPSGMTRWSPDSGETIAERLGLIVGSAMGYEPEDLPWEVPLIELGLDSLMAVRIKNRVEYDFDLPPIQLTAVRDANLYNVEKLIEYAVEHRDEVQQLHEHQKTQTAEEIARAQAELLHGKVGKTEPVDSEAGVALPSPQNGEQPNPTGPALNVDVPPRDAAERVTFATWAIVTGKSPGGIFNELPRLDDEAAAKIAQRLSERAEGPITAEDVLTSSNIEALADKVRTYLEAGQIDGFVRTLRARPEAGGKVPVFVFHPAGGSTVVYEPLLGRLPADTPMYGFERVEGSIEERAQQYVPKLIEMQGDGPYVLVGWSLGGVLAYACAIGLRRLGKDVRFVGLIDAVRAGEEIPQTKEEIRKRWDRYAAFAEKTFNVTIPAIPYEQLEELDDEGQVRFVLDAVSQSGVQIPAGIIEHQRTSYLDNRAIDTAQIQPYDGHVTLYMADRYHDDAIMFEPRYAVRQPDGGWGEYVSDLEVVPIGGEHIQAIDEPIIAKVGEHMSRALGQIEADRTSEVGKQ

SMILES | Percent Effect
O=C(COCc1ccccc1Cl)N1CCN(c2cnccn2)CC1 | 25.8%
CNC(=O)c1cc2c(nc1NCC1CC1)CCN(c1ccncn1)CC2 | -246%
CCCn1c(N2CCCC(C)C2)nc2c(C)nn(C)c2c1=O (centres undefined) | 3.25%
Cn1cc(CN2CC[C@@H]3[C@@H]2CCN3Cc2ccc3c(c2)OCO3)cn1 | -41.2%
Cn1cnc(S(=O)(=O)N2CCO[C@H]3[C@H](OCC4CC4)CC[C@@H]32)c1 | -28.3%
CCNc1ncc(C(=O)N2CCc3c(nc(C)nc3N(C)C)C2)cn1 | 50.1%
Cn1cc(Br)c(C(=O)NCCCn2cc(Br)cn2)n1 | 27.2%
O=C1CC[C@H]2CN(Cc3cccc(F)c3)CC[C@H]2N1CCc1c[nH]cn1 | -22.1%
CNC(=O)CN([C@H]1C[C@H]2CCOC[C@H]2C1)S(=O)(=O)c1ccccc1 | -2.79%
O=C1O[C@@H]2CN(c3ccncc3)C[C@@H]2N1CCCc1ccc(F)cc1 | -35.8%
O=C(c1cnn(-c2ccccc2)c1)N1CCN(c2cnccn2)CC1 | -16.8%
CC(O)CN1CCC(CNCc2cccc(C(=O)N(C)C)c2)CC1 (centres undefined) | -0.155%
O=C(c1ccnnc1)N1C[C@H]2CCC[C@@H](OCc3cccnc3)[C@@H]2C1 | 8.09%
Cn1cnc(-c2nc(C(=O)NCCN3CCOCC3)c3ccccn23)c1 | 141%
COC(=O)CNC(=O)c1scnc1C | -29.3%
NCC1[C@H]2CN(Cc3cccc(Cl)c3)C[C@@H]12 (some centres undefined) | -29.5%
COC(=O)c1cc(NC2CCN(CC(F)(F)F)C2=O)ccc1C (centres undefined) | 9.8%
O=C(CCc1ccccc1)N1C[C@@H]2CN(Cc3ccoc3)CCO[C@@H]2C1 | -7.96%
CC(C)CN1C(=O)CO[C@@H]2CN(C(=O)C3CCOC3)C[C@H]21 (some centres undefined) | 12.2%
CCc1cnc(N2CC[C@H]3[C@@H]2CCC(=O)N3CC2CCOCC2)nc1 | 88.2%
O=C(NCCCO)c1cc(-c2cc[nH]n2)n2ccccc12 | 48.6%
CCCN1CCN(C(=O)c2ccc(Cl)cn2)[C@H]2CS(=O)(=O)C[C@H]21 | 5.71%
COC(=O)CNC(=O)Cn1ccc2cccc(OC)c21 | -29.2%

SMILES | Percent Effect
Cc1oncc1C(=O)N1C[C@H](OCc2ccccn2)[C@H]2OCCC[C@H]21 | -0.48%
COc1ccccc1N1CCC(CNS(=O)(=O)c2c(C)nn(C)c2C)C1 (centres undefined) | 0.665%
COCc1noc(-c2ccc(N(C)Cc3ncccc3C)nc2)n1 | 5.81%
Cc1cc(NCCO)nc(-c2ccccc2O)n1 | 19.7%
CCc1nc2n(n1)CC(NCc1ncc(-c3ccccc3)o1)CC2 (centres undefined) | 108%
Nc1nccc(N2CCCC(CO)(CCOc3ccccc3)C2)n1 (centres undefined) | -23.1%
Cc1ccc(C(=O)N2C[C@@H](OCC3CCOCC3)[C@H]3OCCC[C@H]32)o1 | -4.11%
COc1cccc(-c2ccnc3nc(N4CCCCC4)[nH]c(=O)c23)c1 | -83.6%
COc1cc(/C=C/c2ncc(C(=O)O)s2)cc(Cl)c1OC | 16.6%
CC(C)n1cnc(-c2nc(C(=O)NC3CC3)c3ccccn23)c1 | 22.1%
CCc1nc(C2CCCN2C(=O)c2ncoc2CC)no1 (centres undefined) | -6.87%
CCOC1CC2(CCN(C(=O)Cc3ccccn3)CC2)C1 | 58.6%
CCNS(=O)(=O)c1ccc(C)c(C(=O)N(C)Cc2ccccc2C)c1 | -0.166%
CN1CC2(CCCN(Cc3nnc(-c4ccco4)o3)CC2)OC1=O (centres undefined) | 62.4%
Cc1cccc(CN2C(=O)CC[C@@H]3[C@H]2CCN3Cc2nccn2C)n1 | -58.5%
O=C(O)[C@]12CCCN(Cc3ccccc3)C[C@H]1CN(c1ncccn1)C2 | -25.9%
O=C(O)c1c(-c2cncnc2)ncc2c1CCN(CC1CCOC1)C2 (centres undefined) | -5.14%
CCOCCN1CCN([C@@H]2c3ccccc3C3(CCNCC3)[C@H]2O)CC1 | 82.6%
Cc1cccc(C(C)CNS(=O)(=O)CCCC#N)c1 (centres undefined) | 50.7%
COc1ccc(CC(C)Nc2cccc(SC)c2)cc1 (centres undefined) | 57.2%
CN1CCCC[C@@H]2[C@H]1[C@@H](c1ccccc1)CCN2S(=O)(=O)N1CCCC1 | -11%
O=C(c1ccc(-n2ccnc2)cc1)N1CCN(c2cnccn2)CC1 | 64.5%
Cc1cnc(N2C[C@@H]3CCN(CC4CC4)C(=O)[C@H]3C2)nc1 | -1.64%

SMILES | Percent Effect
CCCc1ccc(CN2CCN(C(=O)CC(C)C)[C@@H]3CS(=O)(=O)C[C@@H]32)o1 | -12.9%
COC(=O)CNC(=O)c1cn(-c2ccccn2)c(=O)c2ccccc12 | 41.4%
CNC(=O)[C@H]1C[C@@H]2CN(S(=O)(=O)c3ccc(OC)cc3)C[C@@H]2N1C | -0.271%
CN(C)CCN1CCC(CNCc2c[nH]nc2C(C)(C)C)CC1 | -14.5%
N#Cc1c(C2CC2)cc(-c2ccc(O)cc2)nc1N | 44.4%
Cn1cc(NC(=O)c2cc[nH]n2)cc(Cl)c1=O | 70.5%
CC1(C)OCC(CNC(=O)c2cnn(-c3ccc(Cl)cc3)c2N)O1 (centres undefined) | -15.3%
Cc1ncc2c(n1)CN(CC1CCCCO1)CC2 (centres undefined) | -13.3%
C[C@H](NC(=O)c1cccc(CCC(C)(C)O)c1)C(N)=O | 54%
COc1cccc(CN2CCC3(CCN(c4ncc(C)cn4)CC3)C2)c1 | 66.7%
Cc1ccc(CN2CC[C@H]3O[C@@H](C(=O)N4CCCO4)CC[C@H]32)s1 | -20.3%
Cc1noc(C)c1CN1C[C@H](OCC2CCN(C)CC2)[C@H]2COC[C@H]21 | -13.4%
O=C(N[C@H]1CN[C@H]2CCCO[C@H]21)c1ccno1 | -17%
O=C(C[C@@H]1COC[C@H]2CN(C3CCC3)C[C@@H]12)NCc1cccnc1 | 0.641%
O=C1[C@H]2CN(c3ncccn3)C[C@H]2CN1Cc1ccncc1 | -2.04%
COCCNc1nc2c(c(NCCc3cccs3)n1)CCNCC2 | -17.6%
O=C(c1cccc(F)c1)N1CC[C@H]2[C@H]1CCN2CC1CCOCC1 | -17.7%
CCCNC(=O)c1cc2c(nc1O)CCC(C)C2 (centres undefined) | -24.6%
CN(C)[C@H]1C[C@@H](Cc2cc(-c3ccc(F)cc3)on2)C1(C)C | -26.6%
Cc1ccc(Cl)cc1NC(=O)C1CC(=O)N(Cc2ccccn2)C1 (centres undefined) | -5.88%
CCc1ccc(CN2CC[C@@H]3CN(S(C)(=O)=O)CCO[C@@H]3C2)o1 | -6.54%
CCc1nnc(CNc2ccc(CC(=O)N3CCSCC3)cc2)o1 | 5.6%
CNCCNc1ccc(-c2nc(-c3cccc(OC)c3OC)no2)cn1 | -36.1%
